Screening data deposited in PubChem BioAssay by ICCB-Longwood Screening Facility, Harvard Medical School.
Ba CapD inh: Bacillus anthracis CapD inhibitors, primary screen, biochemical, fluorescence intensity. CapD gamma-glutamyltranspeptidase (Bacillus anthracis Ames Ancestor). purified CapD enzyme, fluorescence intensity read-out; hits give low values. z-score (no concentration beside the values). actives 0.23% (n = 140,000); in the data active = z-score mostly below about -2.9, no sharp cut-off; inactive = mostly above about -1.9
AID504770: growth inhibition of E. coli YBA685, primary screen, V. cholerae RctB inhibitors; actives 0.27% (n = 130,000); AID 504770, 2011; z-score (no concentration beside the values); E. coli YBA685 rctB-dependent plasmid, OD600 growth, 3 h; hits give low values; in the data active = z-score below about -2, passing the limit was not always enough
* = called active by the depositor; . = no result given. Rows were chosen to be rich in hits. Some 0.4% of all compounds tested hit in one or more screens of this group.

SMILES	Ba CapD inh	AID504770
COC(=O)c1ccc(Br)o1	0.41	.
Cc1cc(/C=C2\C(=O)NC(=O)N(c3ccccc3F)C2=O)c(C)n1-c1cc(C(=O)O)cc(C(=O)O)c1	-2.5	.
CCCNC(=O)c1nc(-c2ccc(Cl)cc2)n2c1CCCCC2	0.37	1.8
Cc1cccc(NC(=O)CN(C2=NC3CS(=O)(=O)CC3S2)c2ccccc2)c1 (configuration not stated)	-1.3	0.7
CCCN1CCC(N(C2CC2)S(=O)(=O)c2ccc(NC(=O)Nc3ccccc3OC)cc2)CC1	-0.095	.
COc1ccccc1/C=C1/C(=O)ON=C1C	0.06	-2.8*
N#C/C(C(N)=O)=C(/S)Nc1ccccc1	.	-3.8*
CCOc1ccc(NC(=O)c2cn(CC(C)C)c(=O)c3c2c2ccccc2n3C)cc1	-0.095	-2.9*
COc1cccc(OCC(=O)Nc2cccc(C(=O)O)c2C)c1	0.51	-0.15
O=C(Cc1ncn[nH]1)NCCc1ccccc1	-5.8*	-0.7
N#CC(C#N)CC(=O)c1ccc(Cl)cc1	17	-0.9
CN1C(=O)CSc2ccccc21	0.61	-1.4
Clc1ccc(OCCn2ccnc2)c(Br)c1	-0.32	-2.7*
O=C1C=CC(=O)N1c1cccc2ccccc12	2.6	-0.6
O=C(CSc1nnc(-c2ccco2)c(-c2ccco2)n1)Nc1ccc(C(=O)O)cc1	-11*	0.7
N#C/C(C(=O)N1CCCCC1)=C(/S)Nc1ccccc1	-1.9	0.3
NC(=O)c1ccccc1OCc1ccc(F)cc1Cl	.	1.4
CC1CC(C)CN(C(=O)C2=COCCO2)C1 (configuration not stated)	.	-0.7
Cn1ncc2c(NC3CCCCC3)ncnc21	0.94	2.5
CC(=O)Nc1ccc(NC(=O)CNC2CCC(C)CC2)cc1 (configuration not stated)	.	0.95
COc1cc(/C=C2\SC(=S)N(C(C(=O)O)C(C)C)C2=O)cc(OC)c1O (configuration not stated)	-0.36	0.45
N#C/C(=N\O)C(=O)c1ccco1	-4.6*	-1.3
CC(C)c1nc2ccccc2c2c1C(=O)N(CCC1CCCN1C)C2=O (configuration not stated)	0.78	.
O=C(Cn1c(=S)[nH]c2ccccc21)c1ccc(-c2ccccc2)cc1	0.53	1.9
Cc1cc(/C=C2\C(=O)NC(=S)N(c3ccc(Cl)cc3)C2=O)c(C)n1-c1cc(C(=O)O)cc(C(=O)O)c1	-6.2*	.
SMILES	Ba CapD inh	AID504770
COc1nonc1NC(C)=O	-0.045	0.45
COc1cc2c(cc1OC)C(C)N(C(=O)c1ccccc1)CC2 (configuration not stated)	0.81	2.2
Cc1ccc2scc(N3CCOCC3)c(=O)c2c1	-4.2*	0.35
Oc1ccc(/C=N\N2CCN(c3ccccc3)CC2)cc1	0.17	-0.2
CC1=CCC(c2cnc(-c3ccccc3)c(C)c2)N(C)C1c1ccccc1 (configuration not stated)	-0.03	-0.45
NC1=CC(=O)c2ccccc2C1=O	-1.6	-2.4*
CC(C#N)Sc1nnc(-c2cccs2)n1CC1CCCO1 (configuration not stated)	.	-0.7
CC(CC(=O)NCc1ccccc1)n1cccn1 (configuration not stated)	0.32	0.5
Cc1cc(C(=O)O)ccc1-c1ccc(/C=N/n2cnnc2)o1	3	-1.4
O=C1C=CC(=O)N1c1cccc(Cl)c1	-0.07	-4*
CCOc1cc(Br)c(Br)c(/C=C2\SC(=S)N(CC(=O)O)C2=O)c1O	-3.8*	.
CCN1/C(=C\C(=O)C2CC2)Sc2ccccc21	.	0.05
O=C(NN1S(=O)(=O)c2ccccc2S1(=O)=O)c1cccc(Br)c1	-3.7*	.
CCN(CC)c1ncnc2sc3c(c12)CCCC3	-0.17	-0.45
CCC(CO)NCC(O)Cn1c2c(c3cc(C)ccc31)CCCC2 (configuration not stated)	1.6	0.15
CCCNC(=O)Cc1ncn[nH]1	1.9	-0.6
COc1ccc(C(=O)c2nc3ccccc3n2C(C)C)cc1OC	-0.45	-4.6*
Cc1cc(C)c(C=C2C(=O)OC(C)(C)OC2=O)[nH]1	-4.1	-0.75
Cc1ccc(C(=O)Nc2cccc(O)c2)cc1	-0.14	-2.4*
CC(=O)N1c2ccccc2N=C(c2ccc(Br)cc2)CC1c1ccccc1 (configuration not stated)	-0.22	.
COC(=O)c1csc(N)n1	.	-0.4
C=CCOc1ccc(C2/C(=C(\O)c3ccccc3)C(=O)C(=O)N2c2nnc(C)s2)cc1 (configuration not stated)	-0.46	.
N#CC(C#N)=C(N)/C(C#N)=C\c1ccc(-c2ccccc2)o1	.	0.35
Cc1cc(C)c(S(=O)(=O)N2CCCCC2)cc1C	-0.13	-0.1
O=C(NCCN1CCOCC1)c1nc(-c2ccc(Cl)cc2)n2c1CCCCC2	-1.6	-2.6*
Cc1nc2cc3ccccc3cc2c(=O)[nH]1	.	-0.95
